A selection: hits, their analogues and other compounds. The true share with any hit is near 0.79%.
E coli growth-1: blocks Escherichia coli growth. AID 1053175. OD600 absorbance (test concentration not listed). 0.21% of 330,000 active. OD600, 23 h; active compounds read low;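 active means OD600 absorbance below the run mean of sample wells minus 3.6 SD, in any replicate, cut at about 0.56 in these data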
Tat export inh: inhibitors of E. coli Tat protein transport. E. coli MC4100 TorA-mCherry Tat export, fluorescence. inhibition, % at 10 µM. 0.036% of 340,000 active;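 active means mean replicate inhibition at least 50% and at least half of replicates individually reaching 50%; inconclusive means only one of the two criteria met; inactive means neither criterion met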;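 further: exported cargo escapes ClpAP degradation while cytoplasmic cargo is degraded and loses fluorescence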
phage Ecoli inh: E. coli growth loss with phage present. growth absorbance. AID 651602. 0.26% of 360,000 active. inhibition, % at 11.9 µM; in the data active means inhibition above about 11%
E coli growth-2: bacterial growth inhibition, counter-screen for AddAB inhibitors; E. coli V3065 growth, OD600 absorbance, 18 h; inhibition, % at 11.9 µM; 0.27% of 330,000 active; AID 449728;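 active means inhibition above the campaign's mean inhibition across all tested compounds plus 3 SD, cut at about 9.9% in these data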;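 further: uninfected addAB+ strain grown without phage in ampicillin broth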
AI-2 QS modul: Vibrio harveyi AI-2 quorum sensing modulation. Vibrio harveyi JMH597 AI-2 luminescence/OD600 ratio, 9 h; active compounds read low; strain lacks LuxN and CqsS sensors; 0 = neutral-control median. 0.4% of 300,000 active. activity change, % at 7.5 µM. AID 2094; in the data active means activity change below about -75%, passing the limit was not always enough; inconclusive means no clear call, values can overlap the other calls;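 further: luminescence divided by OD600 gain over 9 h not by final OD600 alone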
AddAB inh: less growth of phage-infected E. coli with AddAB; E. coli expressing H. pylori AddAB, absorbance growth; inhibition, % at 11.9 µM; 0.29% of 330,000 active; AID 435030; in the data active means inhibition above about 12%
AddAB confirm: confirmation screen: growth loss of phage-infected E. coli expressing H. pylori AddAB; shares compounds with AddAB inh; E. coli V3065 expressing H. pylori AddAB, T4 phage, OD; T4 phage with gene 2 nonsense mutations; inhibition, % at 11.9 µM; 64% of 880 active;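 active means mean inhibition above a set limit taken from the earlier primary screen, cut at about 13% in these data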;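 further: higher means less bacterial growth since AddAB block lets phage replicate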
RecBCD counter: reduces growth of phage-infected RecBCD+ E. coli, AddAB inhibitor counter-screen | shares compounds with AddAB inh | inhibition, % at 11.9 µM | E. coli V66 + mutant T4 phage, OD growth | 73% of 880 active;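 active means mean inhibition above the mean of solvent-only control wells plus 3 SD, cut at about 4% in these data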;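 further: optical density read after an 18 h incubation at 37 °C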
Bact viability: counter-screen for AddAB inhibitors: inhibitors of bacterial viability; shares compounds with AddAB inh; absorbance (AddAB counterscreen); inhibition, % at 11.9 µM; 35% of 880 active; AID 488956; in the data active means inhibition above about 25%
Numbers stand for hits; . = inactive; ? = inconclusive; / = not tested or not shown.

SMILES | E coli growth-1 | Tat export inh | phage Ecoli inh | E coli growth-2 | AI-2 QS modul | AddAB inh | AddAB confirm | RecBCD counter | Bact viability
Cc1ccc(-n2c(-c3ccc(Br)cc3)c[n+]3c2CCc2ccc4cccnc4c2-3)cc1 | 0.49 | . | . | 24 | . | 31 | 76 | 5.5 | .
Cc1nc2oc3c(=O)[nH]cnc3c2c2c1COC(C)(C)C2 | . | . | . | . | . | 30.6 | . | . | .
CC(=O)c1c(C)n([O-])c2ccc(C)cc2[n+]1=O | 0.43 | . | . | 24 | . | 23 | 68 | 8.3 | 53
CCCCCCn1cc(C(=O)O)c(=O)c2cc(F)c(N3CCN(C(=O)OCC)CC3)cc21 | . | . | . | . | . | . | / | / | /
C=CCn1c(O)c(N=Nc2ccccc2)c2ccccc21 | / | . | . | . | / | . | / | / | /
C=CCn1c(O)c(N=Nc2ccccc2O)c2ccccc21 | . | . | . | 11.2 | / | 17.9 | 81.4 | 4.6 | .
COc1ccc(Cc2nnc(NN)[nH]c2=O)cc1OC | 0.081 | . | . | 93 | . | 97 | 99 | 11 | 97
Cc1cc(C)nc(SCc2ccc(C(=O)N/N=C/c3cccc(O)c3O)cc2)n1 | / | . | . | . | ? | 12 | . | 5.0 | .
O=C(CN1C(=O)NC(Cc2ccccc2)C1=O)Nc1ccccc1 (configuration not stated) | . | . | . | . | . | . | / | / | /
O=Cc1c(-c2ccc(F)cc2)nc2ccccn12 | . | . | . | 97.0 | . | 97.6 | . | . | .
CSc1nc(N)nc2c1ncn2CC(=O)Nc1ccc(C)c(C)c1 | . | . | . | 11.8 | / | 15.1 | 12.5 | 11.1 | .
Cc1ccc(NC(=O)Cn2cnc3ccccc32)cc1C | . | . | . | 14.0 | . | 13.8 | 19.5 | 14.2 | .
O=C(NC(c1ccc(Cl)cc1)c1c(O)ccc2ccccc12)c1ccccc1 (configuration not stated) | . | . | . | . | / | 13.7 | . | . | .
Cc1ccc(C(=O)NNC(=S)NC(=O)c2ccco2)cc1 | 0.467 | . | . | . | ? | 12.7 | . | 10.4 | .
CC(=NNC(=O)c1cccs1)c1ccc(NC(=O)COc2ccc(Cl)cc2Cl)cc1 | . | / | / | / | / | / | / | / | /
COc1c(N2CCN[C@H](C)C2)c(F)cc2c(=O)c(C(=O)O)cn(C3CC3)c12 | / | / | / | 103 | . | 102 | 100 | 100 | 101
O=C(NCCCNCCCNC(=O)c1ccc(/C=N/O)nc1)c1ccc(/C=N/O)nc1 | / | . | . | 12 | . | 19 | . | . | .
CCN(C(=O)C1CCCN(c2nc(-c3ccc(OC)cc3)no2)C1)c1ccccc1F (configuration not stated) | . | . | . | . | . | 22 | . | . | .
CC(=NNc1nc2ccccc2nc1C)c1ccccc1O | . | / | / | / | / | / | / | / | /
O=C(CSc1ncccn1)NC(=O)Nc1ccc2c(c1)OCCO2 | . | . | . | . | . | 12.4 | . | 6.4 | .
O=C(NNC(=O)C1CCN(S(=O)(=O)c2c(Cl)cccc2Cl)CC1)c1ccccc1O | . | . | . | . | . | 13 | . | 6.2 | .
C[n+]1cccc2c(Br)ccc([O-])c21 | . | . | . | . | . | . | / | / | /
[O-][n+]1cccc2c(Br)cc(Br)c(O)c21 | 0.24 | . | 43 | 40 | -197 | 40 | 38 | 47 | 41
c1ccc(Cc2nc(-c3ccccn3)no2)cc1 | . | . | . | . | . | . | / | / | /
O=C(Nc1ccc(Cl)cc1)Nc1ccc(Cl)c(Cl)c1 | / | / | . | . | / | . | / | / | /
SMILES | E coli growth-1 | Tat export inh | phage Ecoli inh | E coli growth-2 | AI-2 QS modul | AddAB inh | AddAB confirm | RecBCD counter | Bact viability
Cc1ccc(NC(=O)CSc2n[nH]c(C)c2[N+](=O)[O-])cc1 | . | . | . | . | . | 14 | . | 4.7 | .
CCCCCC(=O)NCc1c(C(F)(F)F)nn(C)c1N1CCOCC1 | . | . | . | 97 | . | 98 | . | . | .
COc1ccc(OC)c(-c2cc(C(=O)NN=Cc3cc(OC)c(OC)cc3OC)c3ccccc3n2)c1 | . | / | / | / | / | / | / | / | /
COc1ccc(-c2nc3ccccn3c2C=O)cc1 | . | . | . | . | . | . | / | / | /
CCCNC(=O)c1ccc2c(=O)c(O)c(-c3ccc(F)cc3)[nH]c2c1 | . | . | / | 15.4 | . | 17.8 | . | 13.3 | .
COCCNc1nnc(Cc2ccc(OC)c(OC)c2)c(=O)[nH]1 | . | . | . | . | . | . | / | / | /
COc1ccc(C(O)=C2C(=O)C(=O)N(CCN(C)C)C2c2ccc(OC)c(OC)c2)c(C)c1 (configuration not stated) | . | / | / | / | / | / | / | / | /
O=C1CCN(CCCc2ccccc2)CCN1C(CO)Cc1ccccc1 (configuration not stated) | . | / | / | / | / | / | / | / | /
Cc1ccc(N2CC(NS(=O)(=O)c3cccs3)CC2=O)cc1 (configuration not stated) | . | . | . | 98.1 | . | 98.3 | . | . | .
COc1ccc(NS(=O)(=O)c2ccc(N)cc2)nn1 | / | / | / | . | . | . | / | / | /
O=C(N/N=C/C=C/c1ccccc1)NC1CCCCC1 | / | . | . | 18 | . | 37 | . | . | .
COc1ccccc1C=NNC(=O)CC(=O)Nc1ccc(Cl)c(Cl)c1 | . | / | / | / | / | / | / | / | /
O=C(Nc1ccccc1)C1=CC(C2CCCCC2)CC(OCc2ccc(CO)cc2)O1 (configuration not stated) | . | / | / | / | / | / | / | / | /
O=C(N/N=C/c1ccc([N+](=O)[O-])o1)C(O)c1ccccc1 (configuration not stated) | / | . | . | 15 | -89 | 86 | 96 | 11 | 29
Cc1ccc(OCCC(=O)OCC(=O)Nc2ccc(F)cc2)cc1 | . | . | . | . | . | . | / | / | /
COc1ccc(C2CC(=O)C=C(c3ccc(Cl)c(C(F)(F)F)c3)C2)cc1 (configuration not stated) | . | / | / | / | / | / | / | / | /
Cc1ccccc1-c1nc(CN2CCC(C(=O)O)CC2)c(C)o1 | . | ? | . | . | . | 20 | . | . | .
O=C(Cn1cc(C(=O)c2ccco2)c2ccccc21)Nc1ccccc1 | . | . | . | 16 | . | 17 | . | 11 | .
CCN1CCN(C2=C(NS(=O)(=O)c3ccc(Br)cc3)C(=O)c3ccccc3C2=O)CC1 | . | . | . | 11 | . | 14 | . | . | .
CC(C)(C)c1cc(OC(=O)c2ccncc2)ccc1O | . | . | . | . | / | . | / | / | /
COc1cc(C=NNc2ccccn2)ccc1OCC(C)C | . | / | / | / | / | / | / | / | /
O=C(C[n+]1ccc(C(=O)NN=Cc2ccc(Cl)cc2Cl)cc1)c1ccccc1 | . | / | / | / | / | / | / | / | /
Cc1c(OC(C)C(=O)N[C@H](C(=O)O)c2ccccc2)ccc2c3c(c(=O)oc12)CCCC3 (some centres not stated) | . | . | . | . | . | . | / | / | /

Screening data from PubChem.
